Test results as given in PubChem BioAssay (NCATS).
Inconclusive results are not listed. Active and inactive are the calls of the source. Unless noted, the call rests on the fitted dose curve. Starred links: 1 amine or outer side, 2 acyl side, 3 side chain; linkers in the order of their positions; H or OH if unused. Positions of bridges follow the written chain, without caps; N, C: chain ends. Non-standard residues stand in square brackets, D forms with d. Residues, ends and D or L forms follow the SMILES beside them. ξ: configuration not given here. *: point of attachment. ΔAla(3-NHCONH2) = NC(=O)NC=C(N)C(=O)O; X1 = NC1=NCCC(C(N[*:1])C(=O)[*:2])N1; ξβ3hOrn = NCCCC(N)CC(=O)*; Dap = NC[CH](N)C(=O)O

Key:
[1] = qHTS for Inhibitors of the Functional Ribonucleoprotein Complex (vRNP) of Lassa (LASV) Arenavirus: LASV Primary Screen - GLuc reporter signal (AID 1347082; calls by dose curve; tested in HEK293 reporter line; further: nearly all actives have a fitted effect of over 60% in size; on activity change, negative = inhibition: series mostly up to about 57 µM)
[2] = qHTS for Inhibitors of the Functional Ribonucleoprotein Complex (vRNP) of Lassa (LASV) Arenavirus: Viability assay - alamar blue signal for LASV Primary Screen (AID 1347083; calls by dose curve; tested in HEK293 reporter line; further: nearly all actives have a fitted effect of over 80% in size; on activity change, negative = reduced viability: series mostly up to about 57 µM)
[3] = qHTS for Inhibitors of the Functional Ribonucleoprotein Complex (vRNP) of Lymphocytic Choriomeningitis Arenaviruses (LCMV): Viability assay - alamar blue signal for LCMV Primary Screen (AID 1347085; calls by dose curve; tested in HEK293 reporter line; further: nearly all actives have a fitted effect of over 80% in size; on activity change, negative = lower viability: series mostly up to about 57 µM)
[4] = target: Nucleoprotein (Lymphocytic choriomeningitis virus (strain Armstrong)) (UniProt P09992); assay: qHTS for Inhibitors of the Functional Ribonucleoprotein Complex (vRNP) of Lymphocytic Choriomeningitis Arenaviruses (LCMV): LCMV Primary Screen - GLuc reporter signal (AID 1347086); further: nearly all actives have a fitted effect of over 70% in size; on activity change, negative = inhibition: series mostly up to about 57 µM
On the % scale 0 is the no-effect control and ±100 the full control effect; potency means the concentration at half of the fitted maximal effect.

Sequence of Nucleoprotein (Lymphocytic choriomeningitis virus (strain Armstrong)) (P09992 whole entry, looked up): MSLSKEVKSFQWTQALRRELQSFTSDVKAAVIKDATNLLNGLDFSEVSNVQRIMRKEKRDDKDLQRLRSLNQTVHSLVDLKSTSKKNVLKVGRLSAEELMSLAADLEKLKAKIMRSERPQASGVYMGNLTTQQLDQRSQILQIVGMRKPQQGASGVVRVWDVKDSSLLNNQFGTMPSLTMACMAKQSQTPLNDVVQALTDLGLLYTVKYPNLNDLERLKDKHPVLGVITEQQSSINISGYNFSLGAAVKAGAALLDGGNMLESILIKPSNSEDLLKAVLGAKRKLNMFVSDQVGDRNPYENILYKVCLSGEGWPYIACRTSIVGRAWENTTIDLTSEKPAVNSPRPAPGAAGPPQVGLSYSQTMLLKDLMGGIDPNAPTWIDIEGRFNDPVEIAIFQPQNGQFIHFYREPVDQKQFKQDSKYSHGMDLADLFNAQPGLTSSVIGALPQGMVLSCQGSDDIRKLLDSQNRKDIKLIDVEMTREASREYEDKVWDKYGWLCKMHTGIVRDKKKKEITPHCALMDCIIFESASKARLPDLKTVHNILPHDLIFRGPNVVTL

CCN(CC)C(=S)SSC(=S)N(CC)CC
active: Potency [1] 193 nM | Potency [2] 122 nM | Potency [3] 863 nM | Potency [4] 193 nM

CC1(C)S[C@@H]2[C@H](NC(=O)[C@H](N)c3ccccc3)C(=O)N2[C@H]1C(=O)O
inactive: Potency [1] | Potency [2] | Potency [3] | Potency [4]

NCCCC(N)CC(=O)NCC1NC(=O)C(CO)NC(=O)C(N)CNC(=O)C(C2CCN=C(N)N2)NC(=O)C(=CNC(N)=O)NC1=O (stereo not drawn) (H-[Dap]S[Dap](ξβ3hOrn)[ΔAla(3-NHCONH2)][X1]; lactam 1-C; configuration not given here)
inactive: activity change, negative = inhibition [1] 2.05% [at 0.757 µM] | activity change, negative = reduced viability [2] -7.39% [at 0.757 µM] | activity change, negative = lower viability [3] -4.22% [at 0.757 µM] | activity change, negative = inhibition [4] -2.08% [at 0.757 µM]

NS(=O)(=O)c1cc2c(cc1Cl)NC=NS2(=O)=O
inactive: Potency [1] | Potency [2] | Potency [3] | Potency [4]

Nc1cccc2c1CN(C1CCC(=O)NC1=O)C2=O (stereo not drawn)
inactive: Potency [1] | Potency [2] | Potency [3] | Potency [4]

Nc1nnc(-c2cccc(Cl)c2Cl)c(N)n1
inactive: Potency [1] | Potency [2] | Potency [3] | Potency [4]

CCc1ccc(CCOc2ccc(CC3SC(=O)NC3=O)cc2)nc1 (stereo not drawn)
inactive: Potency [1] | Potency [2] | Potency [3] | Potency [4]

CC(COc1ccccc1)N(CCCl)Cc1ccccc1 (stereo not drawn)
inactive: Potency [1] | Potency [2] | Potency [3] | Potency [4]

CS(=O)(=O)OCCCCOS(C)(=O)=O
inactive: Potency [1] | Potency [2] | Potency [3] | Potency [4]

CCCCS(=O)(=O)N[C@@H](Cc1ccc(OCCCCC2CCNCC2)cc1)C(=O)O
inactive: Potency [1] | Potency [2] | Potency [3] | Potency [4]

CC(CN1c2ccccc2Sc2ccccc21)N(C)C (stereo not drawn)
inactive: Potency [1] | Potency [2] | Potency [3] | Potency [4]

CC(=O)O[C@]1(C(C)=O)CC[C@H]2[C@@H]3C=C(Cl)C4=CC(=O)[C@@H]5C[C@@H]5[C@]4(C)[C@H]3CC[C@@]21C
inactive: Potency [1] | Potency [2] | Potency [3] | Potency [4]

COc1cc(C(=O)NCc2ccc(OCCN(C)C)cc2)cc(OC)c1OC
inactive: Potency [1] | Potency [2] | Potency [3] | Potency [4]

CCn1cc(C(=O)O)c(=O)c2ccc(C)nc21
inactive: Potency [1] | Potency [2] | Potency [3] | Potency [4]

COC(=O)C(c1ccccc1Cl)N1CCc2sccc2C1 (stereo not drawn)
inactive: Potency [1] | Potency [2] | Potency [3] | Potency [4]

NC(=O)OCC(COC(N)=O)c1ccccc1
inactive: Potency [1] | Potency [2] | Potency [3] | Potency [4]

CC1Cc2ccccc2N1NC(=O)c1ccc(Cl)c(S(N)(=O)=O)c1 (stereo not drawn)
inactive: Potency [1] | Potency [2] | Potency [3] | Potency [4]

O=NN(CCCl)C(=O)NC1CCCCC1
inactive: Potency [1] | Potency [2] | Potency [3] | Potency [4]

O=C(O)CCNC(=O)c1ccc(N=Nc2ccc(O)c(C(=O)O)c2)cc1
inactive: Potency [1] | Potency [2] | Potency [3] | Potency [4]

COc1cc2nc(N(C)CCCNC(=O)C3CCCO3)nc(N)c2cc1OC (stereo not drawn)
inactive: Potency [1] | Potency [2] | Potency [3] | Potency [4]

CCCN(CCc1cccs1)[C@H]1CCc2c(O)cccc2C1
inactive: Potency [1] | Potency [2] | Potency [3] | Potency [4]

CC(C)(C)C(=O)OCOP(=O)(COCCn1cnc2c(N)ncnc21)OCOC(=O)C(C)(C)C
inactive: Potency [1] | Potency [2] | Potency [3] | Potency [4]

CN(C)CCC=C1c2ccccc2C=Cc2ccccc21
inactive: Potency [1] | Potency [2] | Potency [3] | Potency [4]

CCCCN1C[C@H](O)[C@@H](O)[C@H](O)[C@H]1CO
inactive: Potency [1] | Potency [2] | Potency [3] | Potency [4]

Cn1cnc2c(F)c(Nc3ccc(Br)cc3Cl)c(C(=O)NOCCO)cc21
inactive: Potency [1] | Potency [2] | Potency [3] | Potency [4]

CN1CCN(C2=Nc3cc(Cl)ccc3Nc3ccccc32)CC1
inactive: Potency [1] | Potency [2] | Potency [3] | Potency [4]

CC(=O)O[C@]1(C(C)=O)CC[C@H]2[C@@H]3C=C(C)C4=CC(=O)CC[C@]4(C)[C@H]3CC[C@@]21C
inactive: Potency [1] | Potency [2] | Potency [3] | Potency [4]

COc1cc2c(cc1OC)C(=O)C(CC1CCN(Cc3ccccc3)CC1)C2 (stereo not drawn)
inactive: Potency [1] | Potency [2] | Potency [3] | Potency [4]

CC(=O)Nc1nnc(S(N)(=O)=O)s1
inactive: Potency [1] | Potency [2] | Potency [3] | Potency [4]

CN1CCC[C@@H]1Cc1c[nH]c2ccc(CCS(=O)(=O)c3ccccc3)cc12
inactive: Potency [1] | Potency [2] | Potency [3] | Potency [4]

C[N+]1(C)CCC(OC(=O)C(O)(c2ccccc2)C2CCCC2)C1 (stereo not drawn)
inactive: Potency [1] | Potency [2] | Potency [3] | Potency [4]

CC(C)NCC(O)COc1cccc2[nH]ccc12 (stereo not drawn)
inactive: Potency [1] | Potency [2] | Potency [3] | Potency [4]

Nc1[nH]c(=O)ncc1F
inactive: Potency [1] | Potency [2] | Potency [3] | Potency [4]

Cc1[nH]cnc1CN1CCc2c(c3ccccc3n2C)C1=O
inactive: Potency [1] | Potency [2] | Potency [3] | Potency [4]

C[C@](N)(Cc1ccc(O)c(O)c1)C(=O)O
inactive: Potency [1] | Potency [2] | Potency [3] | Potency [4]

O=C(CCCN1CCC(O)(c2ccc(Cl)cc2)CC1)c1ccc(F)cc1
inactive: Potency [1] | Potency [2] | Potency [3] | Potency [4]

NS(=O)(=O)Cc1noc2ccccc12
inactive: Potency [1] | Potency [2] | Potency [3] | Potency [4]

Cc1[nH]c(=O)c(C#N)cc1-c1ccncc1
inactive: Potency [1] | Potency [2] | Potency [3] | Potency [4]

NC(=Nc1ccccc1)Nc1ccccc1
inactive: Potency [1] | Potency [2] | Potency [3] | Potency [4]

CN1CCc2cccc3c2[C@H]1Cc1ccc(O)c(O)c1-3
inactive: Potency [1] | Potency [2] | Potency [3] | Potency [4]

Cc1cnc(C(=O)NCCc2ccc(S(=O)(=O)NC(=O)NC3CCCCC3)cc2)cn1
inactive: Potency [1] | Potency [2] | Potency [3] | Potency [4]

COc1ccc(Cl)cc1C(=O)NCCc1ccc(S(=O)(=O)NC(=O)NC2CCCCC2)cc1
inactive: Potency [1] | Potency [2] | Potency [3] | Potency [4]

COC(=O)N[C@H](C(=O)N[C@@H](Cc1ccccc1)[C@@H](O)CN(Cc1ccc(-c2ccccn2)cc1)NC(=O)[C@@H](NC(=O)OC)C(C)(C)C)C(C)(C)C
inactive: Potency [1] | Potency [2] | Potency [3] | Potency [4]

C[C@@H]1C[C@H]2[C@@H]3CCC4=CC(=O)C=C[C@]4(C)[C@@]3(F)[C@@H](O)C[C@]2(C)[C@@]1(O)C(=O)CO
inactive: Potency [1] | Potency [2] | Potency [3] | Potency [4]

CCc1nc(N)nc(N)c1-c1ccc(Cl)cc1
inactive: Potency [1] | Potency [4]
active: Potency [2] 38500 nM | Potency [3] 7690 nM

C[C@@H](O)[C@H]1C(=O)N2C(C(=O)O)=C(S[C@@H]3CN[C@H](CNS(N)(=O)=O)C3)[C@H](C)[C@H]12
inactive: Potency [1] | Potency [2] | Potency [3] | Potency [4]

COCCCOc1cc(C[C@@H](C[C@H](N)[C@@H](O)C[C@H](C(=O)NCC(C)(C)C(N)=O)C(C)C)C(C)C)ccc1OC
inactive: Potency [1] | Potency [2] | Potency [3] | Potency [4]

CCN(CC)CCNC(=O)c1cc(Cl)c(N)cc1OC
inactive: Potency [1] | Potency [2] | Potency [3] | Potency [4]

CNCCC(Oc1ccc(C(F)(F)F)cc1)c1ccccc1 (stereo not drawn)
inactive: Potency [1] | Potency [2] | Potency [3] | Potency [4]

Cn1c(=O)c2c(ncn2CC(O)CO)n(C)c1=O (stereo not drawn)
inactive: Potency [1] | Potency [2] | Potency [3] | Potency [4]

CN(N=O)C(=O)N[C@@H]1[C@@H](O)[C@H](O)[C@@H](CO)O[C@@H]1O
inactive: Potency [1] | Potency [2] | Potency [3] | Potency [4]

CC(C)NCC(O)COc1ccc(CCOCC2CC2)cc1 (stereo not drawn)
inactive: Potency [1] | Potency [2] | Potency [3] | Potency [4]

OCCN(CCO)c1nc(N2CCCCC2)c2nc(N(CCO)CCO)nc(N3CCCCC3)c2n1
inactive: Potency [1] | Potency [2] | Potency [3] | Potency [4]

CN(C)CC/C=C1\c2ccccc2COc2ccccc21
inactive: Potency [1] | Potency [2] | Potency [3] | Potency [4]

OC(Cn1cncn1)(Cn1cncn1)c1ccc(F)cc1F
inactive: Potency [1] | Potency [2] | Potency [3] | Potency [4]

Oc1ccc(C2CNCCc3c2cc(O)c(O)c3Cl)cc1 (stereo not drawn)
inactive: Potency [1] | Potency [2] | Potency [3] | Potency [4]

Cc1cccc(Nc2ccncc2S(=O)(=O)NC(=O)NC(C)C)c1
inactive: Potency [1] | Potency [2] | Potency [3] | Potency [4]

Cc1cn[nH]c1
inactive: Potency [1] | Potency [2] | Potency [3] | Potency [4]

CN(C)CCOC(C)(c1ccccc1)c1ccccn1 (stereo not drawn)
inactive: Potency [1] | Potency [2] | Potency [3] | Potency [4]

Nc1nc2c(ncn2COCCO)c(=O)[nH]1
inactive: Potency [1] | Potency [2] | Potency [3] | Potency [4]

CC[N+](C)(C)c1cccc(O)c1
inactive: Potency [1] | Potency [2] | Potency [3] | Potency [4]

C[C@@H](O)[C@H]1C(=O)N2C(C(=O)O)=C(S[C@@H]3CN[C@H](C(=O)N(C)C)C3)[C@H](C)[C@H]12
inactive: Potency [1] | Potency [2] | Potency [3] | Potency [4]

COc1cc2c(cc1OC)[C@@H]1CC(=O)[C@@H](CC(C)C)CN1CC2
inactive: Potency [1] | Potency [2] | Potency [3] | Potency [4]

CC(C)NC[C@@H](O)COc1ccc(CC(N)=O)cc1
inactive: Potency [1] | Potency [2] | Potency [3] | Potency [4]

CC[C@]1(O)C[C@H]2CN(CCc3c([nH]c4ccccc34)[C@@](C(=O)OC)(c3cc4c(cc3OC)N(C=O)[C@H]3[C@@](O)(C(=O)OC)[C@H](OC(C)=O)[C@]5(CC)C=CCN6CC[C@]43[C@@H]65)C2)C1
active: Potency [2] 15.3 nM | Potency [3] 6.1 nM | Potency [4] 15.3 nM
inactive: Potency [1]

CN(C)CC[C@@H](c1ccc(Br)cc1)c1ccccn1
inactive: Potency [1] | Potency [2] | Potency [3] | Potency [4]

CC(=O)N[C@@H](CS)C(=O)O
inactive: Potency [1] | Potency [2] | Potency [3] | Potency [4]

CC(C)c1c(C(=O)Nc2ccccc2)c(-c2ccccc2)c(-c2ccc(F)cc2)n1CC[C@@H](O)C[C@@H](O)CC(=O)O
inactive: Potency [1] | Potency [2] | Potency [4]

NC[C@H](O)c1ccc(O)c(O)c1
inactive: Potency [1] | Potency [2] | Potency [3] | Potency [4]

CS(=O)c1ccc(-c2nc(-c3ccc(F)cc3)c(-c3ccncc3)[nH]2)cc1 (stereo not drawn)
inactive: Potency [1] | Potency [3] | Potency [4]
